The list is not random: actives were taken first. Their share in the collection is about 13%.
4-MU autofl – qHTS Assay for Spectroscopic Profiling in 4-MU Spectral Region. compound autofluorescence, 340/450 nm, 4-MU equivalents; active compounds read high. max dye-equivalent concentration, M. 59,000 compounds, 11% hits; in the data active = max dye-equivalent concentration above about 10 nM; inconclusive = mostly about 1.1 nM to 9.6 nM
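Compounds in 100 mM Tris, pH 8.0, incubated 15 min at room temperature, then fluorescence read at 340 nm excitation/450 nm emission. Signal converted to 4-MU dye-equivalent concentration using an on-plate six-point 4-MU standard curve.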
HSD17B inhib – qHTS Assay for Inhibitors of HSD17B4, hydroxysteroid (17-beta) dehydrogenase 4; 3-hydroxyacyl-CoA dehydrogenase type-2 (Homo sapiens), Q99714; recombinant HSD17B10, NADH fluorescence kinetic; Potency, µM (titrated, usually from 57.1 µM), for the others: top-dose activity change, negative = inhibition, usual class: inhibitors; 75,000 compounds, 7.6% hits; AID 893, 2007;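 also: the protocol describes HADH2 (HSD17B10) and not the HSD17B4 of the title; potency is read from the fitted curve at half-maximal effect; % is scaled to controls: 0 for no effect and ±100 for the full control effect; nearly all actives have a fitted effect of over 70% in size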
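20 nM HADH2, pH 9.0 Tris/Tween; cpd preinc 15 min RT; start w/ 1 mM NAD+ + 90 uM b-hydroxybutyryl-CoA; kinetic fluor ex360/em450 q30s x 4 min; delta last-first.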
A350 autofl – qHTS Assay for Spectroscopic Profiling in A350 Spectral Region; Compound autofluorescence, 340/450 nm, Alexa 350 dye-equivalents; active compounds read high; max dye-equivalent concentration, M; 59,000 compounds, 11% hits; AID 590, 2007; in the data active = max dye-equivalent concentration above about 10 nM; inconclusive = mostly about 1.1 nM to 9.6 nM
AID923 – qHTS Assay for Allosteric/Competitive Inhibitors of Caspase-1: Spectroscopic Profiling in AFC Spectral Region | Potency, µM (highest dose often 57.5 µM), without a hit: top-dose fluorescence increase, actives largely listed as activators | 75,000 compounds, 1.1% hits | compound fluorescence, AFC spectral region (405/520 nm); also: potency is read from the fitted curve at half-maximal effect; 0% is about no effect
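Baseline compound fluorescence (AFC region, 405 nm ex/520 nm em) taken from the intercept of kinetic reads with 50 nM caspase-1 and 5 uM Ac-WEHD-AFC; normalized to an on-plate AFC standard curve; compounds titrated up to 57 uM.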
HADH2 inh – qHTS Assay for Inhibitors of HADH2 (Hydroxyacyl-Coenzyme A Dehydrogenase, Type II) | AID 886, 2007 | 73,000 compounds, 3.4% hits | 3-hydroxyacyl-CoA dehydrogenase type-2 (Homo sapiens), Q99714 | Potency, µM (series often up to 57.1 µM), for the others: top-dose activity change, negative = inhibition, most hits filed as inhibitors | recombinant HADH2, NADH fluorescence, beta-hydroxybutyryl-CoA; also: potency is read from the fitted curve at half-maximal effect; % is scaled to controls: 0 for no effect and ±100 for the full control effect; nearly all actives have a fitted effect of over 60% in size
Target sequence (Q99714 whole entry, looked up, one chain of several): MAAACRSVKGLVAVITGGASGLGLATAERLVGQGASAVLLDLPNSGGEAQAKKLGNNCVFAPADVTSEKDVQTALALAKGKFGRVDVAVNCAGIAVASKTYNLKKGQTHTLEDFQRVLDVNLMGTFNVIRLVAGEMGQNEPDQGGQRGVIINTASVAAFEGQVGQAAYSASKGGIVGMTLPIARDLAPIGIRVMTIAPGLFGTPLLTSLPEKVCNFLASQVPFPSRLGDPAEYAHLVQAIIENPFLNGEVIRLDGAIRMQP
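NADH fluorescence (ex 360/em 450 nm) read every 30 s for 4 min; activity taken as last-minus-first time point difference. Enzyme 20 nM, NAD+ 1 mM, beta-hydroxybutyryl-CoA 90 uM, pH 9.0 Tris buffer.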
The depositor's hits bear a star; ! = repeats disagree; [ ] = dose if it differs, or a comment. Unless noted, calls follow the shape of the dose curve; as a rule, active = well fitted curve in the direction sought with a large enough effect; inconclusive = small, poorly fitted or top-dose-only effect, or another doubt; inactive = no such curve, though single readings can be large; an effect the other way counts as inactive or inconclusive.

What do the screens show for `CCCn1c(=O)c2ccccc2n2c(SCC(=O)Nc3cc(C)on3)nnc12`?
4-MU autofl: 4.1e-08M*; HSD17B inhib: 6%; A350 autofl: 6e-08M*; AID923: -1%; HADH2 inh: 13%

Results for COc1ccc(N2CCN(Cc3cc(=O)oc4cc(-c5ccccc5)c(O)cc34)CC2)cc1 ?
4-MU autofl: inactive; HSD17B inhib: 8%; A350 autofl: inactive; AID923: 1%; HADH2 inh: 17%

Results for CCOC(=O)N1CCN(CC(=O)Nc2c(C(=O)OC)[nH]c3ccccc23)CC1 ?
4-MU autofl: inactive; HSD17B inhib: inconclusive; A350 autofl: inactive; AID923: -1%; HADH2 inh: -7%

Results for Cc1c(C(=O)O)sc(=S)n1-c1ccccc1 ?
4-MU autofl: inactive; A350 autofl: inconclusive

How did C=CCn1c(=O)c2ccccc2n2c(SCC(=O)Nc3cc(C)on3)nnc12 do in these assays?
4-MU autofl: inactive; HSD17B inhib: -5%; A350 autofl: inactive; AID923: 0%; HADH2 inh: 26%

How did COc1ccccc1OCc1nc(C#N)c(N2CC(C)CC(C)C2)o1 (stereo not drawn) do in these assays?
HSD17B inhib: -6%; AID923: 0%; HADH2 inh: -2%

How did CC1=C(C(=O)N2CCCCC2)C(c2cccs2)C2=C(CCCC2=O)N1 (stereo not drawn) do in these assays?
HSD17B inhib: 32µM*; AID923: 3%; HADH2 inh: inconclusive

Results for CCOc1cc(C2CC(=O)N3CN(C4CCCCC4)CSC3=C2C#N)ccc1O (stereo not drawn) ?
HSD17B inhib: inconclusive; AID923: 0%; HADH2 inh: 3.2µM*

What do the screens show for `O=C(O)c1cccc(CN2C(=O)CSC2=O)c1`?
HSD17B inhib: -3%; AID923: 0%; HADH2 inh: -8%

What do the screens show for `COc1ccc2c(c1)CCCN2C(N)=O`?
4-MU autofl: 4.4e-06M*; HSD17B inhib: 4%; A350 autofl: 4.7e-06M*; AID923: 1%; HADH2 inh: 32µM*

What do the screens show for `CSc1nc2nc(-c3ccccc3)cc(C(F)(F)F)n2n1`?
4-MU autofl: 3e-07M*; HSD17B inhib: 32µM*; A350 autofl: 3.7e-07M*; AID923: 5%; HADH2 inh: inconclusive

How did Cc1c(C(=O)O)cnc2cc(-c3ccc(Cl)cc3)nn12 do in these assays?
HSD17B inhib: 25µM*; AID923: -2%; HADH2 inh: 3%

What do the screens show for `Nc1ncnc2c1nc(Br)n2[C@@H]1O[C@H]2COP(=O)(O)O[C@@H]2[C@H]1O`?
4-MU autofl: 2.6e-08M*; HSD17B inhib: -4%; A350 autofl: 2.4e-08M*; AID923: -1%; HADH2 inh: -9%

Results for Cc1cc(=O)oc2c(OS(C)(=O)=O)c(OS(C)(=O)=O)ccc12 ?
4-MU autofl: 5.9e-08M*; HSD17B inhib: inactive[11.4 µM]; A350 autofl: 6.9e-08M*; AID923: 5%[11.5 µM]; HADH2 inh: 14%[11.4 µM]

What do the screens show for `O=C(Cc1cccs1)NCc1ccc2c(c1)OCO2`?
4-MU autofl: inactive; HSD17B inhib: 0%; A350 autofl: inactive; AID923: 3%; HADH2 inh: -2%

Results for COC(=O)c1ccc(C(NC(=O)OCc2ccccc2)/C(C)=C/[C@@H](C)C(=O)NCc2nc3ccccc3s2)cc1 (stereo partly drawn) ?
HSD17B inhib: -7%; AID923: 1%; HADH2 inh: 0%

Results for NCC1O[C@H](O[C@@H]2C(O)[C@H](O[C@H]3OC(CO)C(O)C(N)C3O)[C@@H](N)C[C@H]2N)[C@@H](N)CC1O (stereo partly drawn) ?
HSD17B inhib: 5%; AID923: -1%

Results for CCCc1nc2n[nH]c(N)c2c2c1COC(C)(C)C2 ?
4-MU autofl: inactive; A350 autofl: inactive

Results for COc1ccc2c(c1)c1ncn(CCN3CCCC3)c(=O)c1n2C ?
4-MU autofl: 9.5e-07M*; HSD17B inhib: 25µM*; A350 autofl: 6.7e-07M*; AID923: 0%; HADH2 inh: 25µM*

Results for O=C(Nc1ccc2oc(=O)ccc2c1)c1cccnc1 ?
4-MU autofl: 1.4e-08M*; HSD17B inhib: inconclusive; A350 autofl: 1.4e-08M*; AID923: -1%; HADH2 inh: -14%

Results for CCOc1cc(C2C(C#N)=C(N)Oc3n[nH]c(-c4ccccc4)c32)ccc1O (stereo not drawn) ?
4-MU autofl: inconclusive; HSD17B inhib: -18%; A350 autofl: inconclusive; AID923: -1%; HADH2 inh: inconclusive

Results for COc1cc(NCCC(=O)O)c2ncccc2c1 ?
4-MU autofl: inactive; HSD17B inhib: 2%[11.4 µM]; A350 autofl: inactive; AID923: -3%[11.5 µM]; HADH2 inh: -11%[11.4 µM]

How did COc1ccccc1/C=N/n1cnnc1 do in these assays?
HSD17B inhib: inconclusive; AID923: -1%; HADH2 inh: inconclusive

What do the screens show for `CCOc1ccccc1Oc1c(C)oc2c(CN3CCN(CCO)CC3)c(O)ccc2c1=O`?
4-MU autofl: 1.4e-06M*; HSD17B inhib: 32µM*; A350 autofl: 2e-06M*; AID923: 5%; HADH2 inh: 173%

Results for COCC(=O)N1CCC2(CCCN(Cc3cc(C(F)(F)F)cc(C(F)(F)F)c3)C2)CC1 ?
4-MU autofl: inactive; HSD17B inhib: 1%; A350 autofl: inactive; AID923: 1%; HADH2 inh: 7%

How did O=c1[nH]nc2n1CCCCC2 do in these assays?
4-MU autofl: 3.8e-08M*; A350 autofl: 4e-08M*

Results for O=C1CC(c2ccc(F)cc2)Cc2nc(N3CCc4ccccc43)ncc21 (stereo not drawn) ?
4-MU autofl: 5.6e-07M*; HSD17B inhib: inconclusive; A350 autofl: 6.1e-07M*; AID923: 8%; HADH2 inh: inconclusive

How did CCCCOc1ccc(-c2nnc(-c3ccncc3)o2)cc1 do in these assays?
4-MU autofl: inactive; HSD17B inhib: 25µM*; A350 autofl: inconclusive; AID923: -2%; HADH2 inh: -14%

Results for C=C[C@H](N)CCC(=O)O ?
4-MU autofl: inactive; HSD17B inhib: -5%; A350 autofl: inactive; AID923: -3%; HADH2 inh: -16%

What do the screens show for `Cc1nc2cnc(OCc3ccccc3)nc2n(CCc2ccccc2)c1=O`?
4-MU autofl: inactive; HSD17B inhib: -2%; A350 autofl: inactive; AID923: -1%; HADH2 inh: 3%
